We go through 10 compounds from PubChem BioAssay (EPA / NIEHS).

Structures are written as SMILES. Results filed as inconclusive are left out. Active and inactive are the calls of the source. How the source made its calls: active means hit-call score of the fitted dose curve at least 0.9, where 1 is the maximum; inconclusive means response in the unintended direction; inactive means score below 0.9.

rat Catechol-O-Methyl Transferase (COMT), Comt (gene 24267), sequence (P22734 whole entry, looked up): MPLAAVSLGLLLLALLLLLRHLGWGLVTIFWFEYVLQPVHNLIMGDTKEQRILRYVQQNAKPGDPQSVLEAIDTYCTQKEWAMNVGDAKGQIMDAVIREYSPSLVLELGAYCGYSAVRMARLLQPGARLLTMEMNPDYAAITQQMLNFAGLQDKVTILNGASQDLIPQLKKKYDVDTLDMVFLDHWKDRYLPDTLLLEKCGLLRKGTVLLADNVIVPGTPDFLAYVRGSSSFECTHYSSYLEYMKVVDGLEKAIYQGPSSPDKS
sheep Cyclooxygenase-2 (Cox2), PTGS2 (gene 443460), sequence (P79208 whole entry, looked up): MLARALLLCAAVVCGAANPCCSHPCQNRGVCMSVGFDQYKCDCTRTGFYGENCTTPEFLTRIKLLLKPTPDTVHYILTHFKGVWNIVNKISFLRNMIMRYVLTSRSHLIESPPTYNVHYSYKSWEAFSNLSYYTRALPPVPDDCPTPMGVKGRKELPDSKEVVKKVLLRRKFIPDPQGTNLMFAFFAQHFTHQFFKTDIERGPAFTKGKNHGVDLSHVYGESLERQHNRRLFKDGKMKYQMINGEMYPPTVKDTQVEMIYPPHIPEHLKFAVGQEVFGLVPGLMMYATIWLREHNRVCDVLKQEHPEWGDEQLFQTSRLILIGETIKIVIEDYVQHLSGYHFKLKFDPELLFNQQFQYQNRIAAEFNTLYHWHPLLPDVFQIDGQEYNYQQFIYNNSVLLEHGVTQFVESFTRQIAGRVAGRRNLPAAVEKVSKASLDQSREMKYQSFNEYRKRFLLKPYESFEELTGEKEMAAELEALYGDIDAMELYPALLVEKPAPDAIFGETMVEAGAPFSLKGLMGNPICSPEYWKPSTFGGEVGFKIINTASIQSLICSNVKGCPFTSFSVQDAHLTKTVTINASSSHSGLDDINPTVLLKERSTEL

One assay addresses sheep Cyclooxygenase-2 (Cox2), PTGS2 (gene 443460) (UniProt P79208). The assay can be described thus: NVS_ENZ_oCOX2: NovaScreen (NVS) Enzymatic Assay for sheep Cyclooxygenase-2 (Cox2) (AID 2283231). On the procedure:
NVS_ENZ_oCOX2 is a biochemical, single-readout assay that uses extracted gene-proteins from Ovine placenta in a tissue-based cell-free assay. Measurements were taken 0.66 hour after chemical dosing in a 96-well plate.NVS_ENZ_oCOX2 is one of one assay component(s) measured or calculated from the NVS_ENZ_oCOX2 assay. It is designed to make measurements of enzyme activity, a form of enzyme reporter, as detected with absorbance signals by Colorimetric technology.Data from the assay component NVS_ENZ_oCOX2 was analyzed into 1 assay endpoint. This assay endpoint, NVS_ENZ_oCOX2, was analyzed in the positive analysis fitting direction relative to DMSO as the negative control and baseline of activity. Using a type of enzyme reporter, loss-of-signal activity can be used to understand changes in the enzymatic activity as they relate to the gene PTGS2. Furthermore, this assay endpoint can be referred to as a primary readout, because this assay has produced multiple assay endpoints where this one serves a enzymatic activity function. To generalize the intended target to other relatable targets, this assay endpoint is annotated to the oxidoreductase intended target family, where the subfamily is cyclooxygenase.
Binding assays used specific radioligands (tritiated, iodinated) with non-radioactive competitive displacement ligands in agonist or antagonist protocols (as indicated) and various reference compounds and inhibitors to titrate specific binding to receptors and transporters. Most enzyme assays (CYPs, kinases, phosphatases, proteases, HDACs) used recombinant protein and specific substrates (fluorescence mostly, some colorimetric and radioactive) and inhibitors, followed by a biochemical separation of substrate and product. All assays for the biochemical HTS were initially run in duplicate at a single concentration (10 uM for CYP450 assays and 25 uM for all others). Assay-chemical combinations meeting a pre-defined threshold (e.g., 30% inhibition and other criteria defined below) were then run in singleton concentration-response format with maximum concentration of 20 uM for CYPs and 50 uM for all others. Each assay was run with positive and negative controls, and concurrent controls on every plate. The follow-up (secondary) screen tested active chemical-pairs in concentration series, as well as a few additional assays not tested in the primary screen, some selected negative inactives, and several cases re-run in the concentration series for confirmatory purposes.
As to `O=[N+]([O-])c1ccc(Cl)c(Cl)c1`, the AC50 (usually the concentration giving half of the maximal activity seen) was 18.5 µM (active).

For the compound `c1ccc(OP(Oc2ccccc2)Oc2ccccc2)cc1`, the compound was classed as inactive.

Regarding `CC1(C)CN=C(NN=C(/C=C/c2ccc(C(F)(F)F)cc2)/C=C/c2ccc(C(F)(F)F)cc2)NC1`, the half-maximal activity concentration (AC50) was 17.4 µM (active).

`Nc1ccc2ccccc2c1`: the half-maximal activity concentration (AC50) was 7.93 µM (active).

A further assay has as its target rat Catechol-O-Methyl Transferase (COMT), Comt (gene 24267) (UniProt P22734). The assay can be described thus: NVS_ENZ_rCOMT: NovaScreen (NVS) Enzymatic Assay for rat Catechol-O-Methyl Transferase (COMT) (AID 2283235). The method, boiled down: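 Rat dorsal striatum extract served as COMT source; product quantified by HPLC/spectrophotometry, read at 0 h after dosing. Primary single-concentration screen at 25 uM, followed by concentration series to a 50 uM maximum.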
On to `CCCCc1ccccc1`, for which the result was inactive.

With `CSC(C)(C)C=NO`, the result was inactive.

On to `CC(Cc1ccc(OCC(=O)O)cc1)NCC(O)c1csc(C(F)(F)F)n1` (stereo not given), for which the compound was classed as inactive.

The target of a further assay is rat Constitutive Nitric Oxide Synthase (CNOS), Nos1 (gene 24598) (UniProt P29476). Nature of the assay: NVS_ENZ_rCNOS: NovaScreen (NVS) Enzymatic Assay for rat Constitutive Nitric Oxide Synthase (CNOS) (AID 2283236). The method, boiled down: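 Single 25 uM duplicate screen, then concentration series to 50 uM for chemicals meeting threshold. Rat brain membrane-derived CNOS activity detected radiometrically by filtration and scintillation counting, 1 h after compound addition; DMSO as baseline.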
rat Constitutive Nitric Oxide Synthase (CNOS), Nos1 (gene 24598), sequence (P29476 whole entry, looked up): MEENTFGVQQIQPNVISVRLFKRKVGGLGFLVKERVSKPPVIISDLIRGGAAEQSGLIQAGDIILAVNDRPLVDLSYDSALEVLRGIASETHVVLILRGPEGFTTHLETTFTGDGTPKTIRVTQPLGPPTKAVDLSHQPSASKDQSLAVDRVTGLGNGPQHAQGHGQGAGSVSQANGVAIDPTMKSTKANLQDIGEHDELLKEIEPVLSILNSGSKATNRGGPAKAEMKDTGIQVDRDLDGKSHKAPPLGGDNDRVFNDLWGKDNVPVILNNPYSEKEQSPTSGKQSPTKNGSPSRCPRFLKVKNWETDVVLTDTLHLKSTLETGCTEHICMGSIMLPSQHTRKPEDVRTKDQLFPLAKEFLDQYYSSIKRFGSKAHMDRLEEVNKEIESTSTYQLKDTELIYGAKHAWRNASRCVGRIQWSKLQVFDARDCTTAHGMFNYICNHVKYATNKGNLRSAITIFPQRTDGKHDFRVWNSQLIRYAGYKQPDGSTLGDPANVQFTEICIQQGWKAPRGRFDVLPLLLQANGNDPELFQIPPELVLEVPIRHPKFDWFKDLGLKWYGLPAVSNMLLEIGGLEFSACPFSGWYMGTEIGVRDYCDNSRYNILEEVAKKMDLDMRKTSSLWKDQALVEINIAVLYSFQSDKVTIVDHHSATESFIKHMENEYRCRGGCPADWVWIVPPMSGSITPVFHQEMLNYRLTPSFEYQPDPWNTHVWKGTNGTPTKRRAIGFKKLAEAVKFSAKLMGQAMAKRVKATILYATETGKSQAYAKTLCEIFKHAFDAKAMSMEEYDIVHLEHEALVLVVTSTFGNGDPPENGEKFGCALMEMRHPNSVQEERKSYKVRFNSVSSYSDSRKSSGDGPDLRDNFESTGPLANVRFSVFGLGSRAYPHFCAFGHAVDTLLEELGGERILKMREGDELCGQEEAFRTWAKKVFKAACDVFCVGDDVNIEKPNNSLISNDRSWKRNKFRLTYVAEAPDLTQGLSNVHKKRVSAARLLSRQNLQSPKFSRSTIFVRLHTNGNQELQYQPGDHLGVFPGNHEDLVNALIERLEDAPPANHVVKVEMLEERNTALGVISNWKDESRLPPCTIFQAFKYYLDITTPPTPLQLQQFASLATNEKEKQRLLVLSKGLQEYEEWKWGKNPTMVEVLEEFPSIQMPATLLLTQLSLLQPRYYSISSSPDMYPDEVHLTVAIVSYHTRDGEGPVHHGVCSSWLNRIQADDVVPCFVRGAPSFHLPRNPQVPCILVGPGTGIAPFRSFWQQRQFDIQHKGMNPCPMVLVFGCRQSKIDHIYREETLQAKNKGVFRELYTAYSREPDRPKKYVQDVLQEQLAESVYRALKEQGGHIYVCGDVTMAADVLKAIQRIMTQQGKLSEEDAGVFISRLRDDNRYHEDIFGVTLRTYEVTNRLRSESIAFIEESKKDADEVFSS
For the compound `[N-]=[N+]=[N-]`, the compound was called inactive.

For `ClC(Cl)(Cl)c1ccccc1`, the result was inactive.

In the case of `Cc1ccc(N)cc1N`, the AC50 is 6.59 µM (active).
